# Screens deposited in PubChem by several laboratories.
# Rows were chosen to be rich in hits. Some 1.1% of all compounds tested hit in one or more screens of this group.
# Calb FLC: C. albicans growth modulation with fluconazole. C. albicans CaCi-2 (fluconazole-resistant clinical isolate) + fluconazole, Alamar Blue growth, 48 h. growth inhibition, % (concentration not given with the values). 300,000 compounds, 0.57% hits;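 active means growth inhibition above about 58% in most replicates, limit read from the data, passing the limit was not always enough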;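 further: all wells also contain fluconazole at 8 µg/ml as a sub-toxic cotreatment; 0% = median of DMSO wells and 100% = median of geldanamycin control wells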
# L929 necroptosis: L929 zVAD cell death inhibition; L929 zVAD necroptosis rescue, ATP luminescence, 24 h; with zVAD 60 µM; viability rescue, % at 10 µM; 220,000 compounds, 0.38% hits; AID 1377;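 active means activation, scaled between plate controls, above about 75%, limit read from the data; inactive means activation under that limit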;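 further: 0% = zVAD with DMSO and 100% = DMSO alone without zVAD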
# TNF necrop inh: blocks TNF-alpha induced death of Jurkat FADD-/- cells; Jurkat FADD-/- TNF necroptosis rescue, ATP luminescence, 24 h; 0 = TNF only, 100 = no-TNF cells; activation (protection from cell death), % at 10 µM; 220,000 compounds, 0.068% hits;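 active means activation, meaning protection from cell death, of at least 50% relative to plate controls; inactive means activation below 50%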;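 further: necroptosis triggered by 40 ng/mL TNF-alpha added together with compound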
# HIF act: HIF pathway transcriptional activation | U2OS HRE-luciferase reporter, luminescence; normalized: DMSO 0%, desferrioxamine 100% | AID 1910 | activation, % at 7.5 µM (by protocol) | 300,000 compounds, 0.32% hits;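 active means mean activation of at least 10% of the iron chelator positive control signal, with at least half of replicates also reaching 10%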
# Starred values were filed as active, the others as inactive; nt = no result given.
SMILES,Calb FLC,L929 necroptosis,TNF necrop inh,HIF act
CC(NC(=O)OCc1ccccc1)C(=O)Oc1cc2oc(=O)cc(-c3ccccc3)c2cc1Cl (centres undefined),82.3*,0.2,1.7,0.5
CC1=C(C(=O)Nc2cc(C(=O)N3CCN(c4cccc(C)c4C)CC3)ccc2C)SCCO1,23.5,nt,nt,-0.1
O=C(CSC1=NNC(c2ccccn2)S1)Nc1ccc(C(F)(F)F)cc1 (centres undefined),-0.6,4.3,-11.8,25.3*
Cc1cc(C)c2ccc(N)nc2c1O,107.3*,-0.1,-10.7,7.8
COc1ccc(C(=O)NC(=S)NNC(=O)c2ccc3ccccc3n2)cc1,108.1*,3.4,1.0,6.1
COc1ccc(OC)c(CNC(=O)CCSCc2ccc(F)cc2Cl)c1,10.2,nt,nt,-4.5
Cc1nnsc1C(=O)NNc1c(Cl)cccc1Cl,2.3,-0.6,83.7*,0.0
CC(C)CNC(=O)COC(=O)c1ccc(F)cc1Cl,-2.4,-0.3,1.5,0.9
COCc1c(C(=O)N/N=C(\C)c2ccc(Cl)s2)nnn1-c1nonc1N,23.9,nt,nt,29.2*
COc1cc([C@@H]2c3cc4c(cc3[C@@H](NC3CCN(Cc5ccccc5)CC3)[C@H]3COC(=O)[C@H]23)OCO4)cc(OC)c1O,101.1*,4.0,-23.5,15.2*
O=C(NCc1ccc(Cl)cc1)c1n[nH]c([N+](=O)[O-])c1Cl,97.0*,-1.8,-0.6,0.2
Cc1ccc(CC2SC(=O)NC2=O)cc1Cl (centres undefined),-8.7,84.3*,20.3,0.0
Cn1cc([N+](=O)[O-])c(C(=O)Nc2ccc(-c3nc4ccccc4o3)cc2)n1,-4.5,2.0,-3.2,4.0
Cc1ccc(-c2ccc(=O)n(CC(=O)NCc3ccc(F)cc3)n2)cc1,-2.5,5.3,0.9,0.2
O=C(NNC(=S)Nc1ccc(Cl)cc1)c1ccccc1OC(F)F,102.4*,0.0,-2.2,0.5
CN(C)C(=O)c1cn(-c2ccccc2)nc1-c1cccs1,105.6*,-0.8,-3.2,0.0
CCc1ccc2c(c1)/C(=C/C(=O)c1cccs1)C(=O)N2,98.0*,1.1,-9.6,-6.3
Cc1ccc(OCC(=O)OCc2nc3scc(-c4ccccc4)c3c(=O)[nH]2)cc1C,13.4,nt,nt,-0.3
Nn1c(SCC(=O)NNC(=O)c2ccccc2)nnc1-c1ccccc1F,1.6,nt,nt,-0.8
CC(OC(=O)CN1C(=O)c2ccccc2C1=O)C(=O)N(C)c1ccccc1 (centres undefined),6.6,nt,nt,-0.2
Cc1ccc(-n2nnnc2C(Cl)c2nnnn2-c2ccc(C)cc2)cc1,96.0*,1.1,-12.1,0.0
O=S(=O)(Cc1ccccc1)N1CCN(Cc2ccc(Br)cc2)CC1,5.2,nt,nt,-0.6
COc1cc(OC)nc(/N=C/N(C)C)n1,nt,0.0,-1.3,nt
COc1ccc(-c2cc(N)n(S(=O)(=O)c3c(F)c(F)c(F)c(F)c3F)n2)cc1OC,76.1*,62.0,-15.8,1.6
CN(C)S(=O)(=O)Oc1cccc(C(=O)Nc2cccc(Cl)c2)c1,108.0*,28.9,-7.1,2.6
SMILES,Calb FLC,L929 necroptosis,TNF necrop inh,HIF act
CC(C)CC(=O)Nc1nnc(SCC(=O)Nc2ccc(F)cc2)s1,-17.2,2.1,1.3,1.1
Oc1c(Br)cc(Br)c(/C=N/n2c(-c3ccccc3)n[nH]c2=S)c1Br,78.9*,nt,nt,0.5
CCCOC(=O)/C(=C\c1ccc([N+](=O)[O-])o1)NC(=O)c1ccccc1,89.4*,-0.7,-3.5,-0.5
CCCc1ccc(OCC(=O)Nc2cc(S(=O)(=O)CC)ccc2O)cc1,90.1*,10.8,0.6,2.4
Cc1ccc(C(=O)O/N=C/c2c(N3CCOCC3)n(C)c3ccccc23)cc1,110.1*,0.0,-11.0,-0.3
CN(C)c1ccc(NC(=O)c2cn(-c3ccccc3)nc2-c2cccs2)cc1,12.7,0.4,2.1,1.4
Cc1ccc(NC(=O)C2CC3CCC2C3)c(Br)c1 (centres undefined),24.5,nt,nt,3.7
CC(=O)c1ccc2c(c1)c(C#N)c1ccccc1[n+]2[O-],-1.4,nt,nt,0.1
C=CCOC(=O)C1=C(C)NC(SCC(=O)NC(=O)OCC)=C(C#N)C1c1cccnc1 (centres undefined),99.4*,0.0,1.2,1.3
C/C(CCC12CC3CC(CC(C3)C1)C2)=N\NC(N)=S,2.4,-2.0,-12.2,0.1
O=C(COc1ccc2c(c1)CCC2)NCc1ccc(Cl)cc1,29.0,0.8,0.7,0.2
O=C(c1ccc(Cl)cc1)c1ccc(Oc2cc(NN3CCCCC3)c([N+](=O)[O-])cc2[N+](=O)[O-])cc1,-4.0,nt,nt,1.0
CCOC(=O)C1(Cc2cccc(OC)c2)CCCN(C(=O)CNC(C)=O)C1 (centres undefined),-5.0,nt,nt,2.6
COc1cccc(C(=O)NNC(=O)c2ccc3ccccc3c2O)c1,102.1*,nt,nt,0.0
O=[N+]([O-])c1ccc(Nc2ccccc2)c2nonc12,89.1*,nt,nt,-0.4
CN1CCN(CC(=O)N2CCn3c4c(c5cc(C6CCCCC6)ccc53)CCCC42)CC1 (centres undefined),110.6*,-0.4,-24.5,0.1
O=S(=O)(Cc1ccc(Cl)cc1)N1CCN(Cc2ccccc2)CC1,125.4*,0.3,2.7,-0.6
CCOc1cc(/C=C/C(=O)c2ccc3c(c2)OCCO3)ccc1OCC(=O)N(C)C,0.2,nt,nt,1.9
C=C(C)CNC(=S)N/N=C1\CCCCc2ccccc21,92.5*,0.9,-3.4,-0.3
CC(=O)Oc1ccccc1-c1nc(/C=C/c2ccccc2)no1,6.2,nt,nt,1.5
O=C(N/N=C/c1cc([N+](=O)[O-])ccc1O)C(O)(c1ccccc1)c1ccccc1,98.2*,nt,nt,-18.8
O=[N+]([O-])c1ccc(O)c(Nc2ncnc3ccc(Br)cc23)c1,85.1*,3.4,-1.3,-0.4
NS(=O)(=O)c1ccc(CCNC(=O)CC(NC(=O)c2ccccc2Cl)c2ccccc2)cc1 (centres undefined),-2.0,1.2,3.0,0.0
CC1Sc2ccc(S(=O)(=O)CCC(=O)NC(C)c3ccccc3)cc2NC1=O (centres undefined),-3.6,nt,nt,0.5
Cc1cccc2c1NC(=O)/C2=C\C(=O)c1cccs1,22.3,-1.0,-6.5,0.4
SMILES,Calb FLC,L929 necroptosis,TNF necrop inh,HIF act
O=C(Nc1cccc(Cl)c1)Nc1cccc(C(=O)O)c1,3.4,-0.4,-1.0,11.7*
COc1ccc(C(=O)NC2=Nc3ccccc3N=C(C)C2c2ccccc2)cc1 (centres undefined),0.6,1.9,6.5,24.9*
CC(=O)OCC12COC3c4ccccc4OC(C)(CC1C)C3C2C (centres undefined),106.1*,1.5,-0.3,-1.0
CCCCOc1cccc(C2C(C(=O)c3ccc(C)o3)=C(O)C(=O)N2Cc2ccco2)c1 (centres undefined),78.9*,nt,nt,nt
CCOC(=O)c1sc(=S)n(-c2ccccc2)c1C,0.8,0.9,0.0,19.1*
Cc1ccc(C(CC(=O)O)C2CCOC(C)(C)C2)cc1 (centres undefined),6.1,-0.5,-0.7,41.7*
O=C(O)c1ccccc1-c1ccccc1C(=O)NCc1ccccc1F,-2.1,nt,nt,-0.3
O=C(NC(c1ccccc1)c1ccccc1)C1CCCO1 (centres undefined),-6.2,2.8,-1.3,130.5*
Cc1ccccc1CC1(CO)CCCN(C(=O)Cc2c(F)ccc(F)c2F)C1 (centres undefined),-4.2,nt,nt,0.4
Clc1ccc(OCCn2ccnc2)c2ccccc12,100.6*,0.0,-0.9,0.1
O=C(O)CNC(=O)c1ccc(Oc2c(F)c(F)c(Oc3ccc(C(=O)NCC(=O)O)cc3)c(F)c2F)cc1,3.8,nt,nt,-0.3
COc1ccc(-c2csc(N(CC3CCCO3)C(=O)c3ccco3)n2)cc1 (centres undefined),98.5*,0.5,-3.3,0.2
COc1cc(O)c(C(CCN2CCOCC2)c2cc(OC)c(OC)c(OC)c2)c(OC)c1 (centres undefined),-10.9,-0.2,1.5,0.0
CC[C@H](C)Cc1cn([C@@H](CCCN=C(NC(=O)OC(C)(C)C)NC(=O)OC(C)(C)C)C(=O)NCCCCCCCCCCC(=O)N2CCN(C(=O)OC(C)(C)C)CC2)nn1,86.3*,nt,nt,-3.9
